# Legend:
# Assay in all cases: DAPPL (digital affinity profiling via proximity ligation, sequencing); 10 mM Tris-HCl pH 7.5, 50 mM NaCl, 1 mM DTT, 4% glycerol, room temperature, 30 min; GST-TFs on glutathione beads, 16-mer random dsDNA library, 0.1% formaldehyde crosslink after washing; high values mean tight binding
# FEV = target: T1, FEV (Homo sapiens, UniProt Q99581 1-238); conditions: protein: recombinant; tags: N-terminal GST; dsDNA, one strand shown
# T1 sequence: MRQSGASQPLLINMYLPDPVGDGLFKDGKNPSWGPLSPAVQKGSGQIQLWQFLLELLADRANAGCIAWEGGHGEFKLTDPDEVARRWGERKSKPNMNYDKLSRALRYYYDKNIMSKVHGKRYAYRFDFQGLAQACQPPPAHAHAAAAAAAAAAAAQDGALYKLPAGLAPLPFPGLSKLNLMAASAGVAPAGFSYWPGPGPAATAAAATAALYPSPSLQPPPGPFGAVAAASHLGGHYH
# Summary of the method: (§1)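 Pools of DNA-barcoded human transcription factors, expressed in yeast as GST fusions on glutathione beads and combined with a tag-only sample, were incubated with 200 nmole of a 16-mer random double-stranded DNA library. Incubation took 30 min at room temperature in Tris/NaCl/DTT/glycerol buffer and was followed by washing, 0.1% formaldehyde crosslinking, proximity ligation (BsaI/T4 ligase, 1 h, 37 °C), PCR amplification and sequencing on an Illumina NextSeq500. Binding signal is the ratio of a hexamer's read frequency for a factor to its frequency for the tag-only sample.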
# ETV5 = ETV5 (Homo sapiens, UniProt P41161 1-510); conditions: protein: recombinant; tags: N-terminal GST; dsDNA, one strand shown
# Sequence of ETV5 (P41161 whole entry): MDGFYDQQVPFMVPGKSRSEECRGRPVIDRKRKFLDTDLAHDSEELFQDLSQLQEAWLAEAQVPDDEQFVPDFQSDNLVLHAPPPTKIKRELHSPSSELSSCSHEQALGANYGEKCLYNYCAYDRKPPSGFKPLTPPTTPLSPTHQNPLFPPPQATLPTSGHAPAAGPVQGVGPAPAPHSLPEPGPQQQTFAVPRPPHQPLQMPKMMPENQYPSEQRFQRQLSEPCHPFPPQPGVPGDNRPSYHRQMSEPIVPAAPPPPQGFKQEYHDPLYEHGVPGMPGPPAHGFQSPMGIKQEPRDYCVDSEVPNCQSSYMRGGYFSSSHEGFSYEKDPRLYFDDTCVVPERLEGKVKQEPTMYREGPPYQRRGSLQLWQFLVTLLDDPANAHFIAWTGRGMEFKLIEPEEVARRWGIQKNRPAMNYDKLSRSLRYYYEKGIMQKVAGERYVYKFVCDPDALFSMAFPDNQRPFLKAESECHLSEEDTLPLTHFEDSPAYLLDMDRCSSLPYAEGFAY
# Summary of the method: as §1
# HSF1 = HSF1 (Homo sapiens, UniProt Q00613 1-529); conditions: protein: recombinant; tags: N-terminal GST; chain copies: 3; dsDNA, one strand shown
# Sequence of HSF1 (Q00613 whole entry): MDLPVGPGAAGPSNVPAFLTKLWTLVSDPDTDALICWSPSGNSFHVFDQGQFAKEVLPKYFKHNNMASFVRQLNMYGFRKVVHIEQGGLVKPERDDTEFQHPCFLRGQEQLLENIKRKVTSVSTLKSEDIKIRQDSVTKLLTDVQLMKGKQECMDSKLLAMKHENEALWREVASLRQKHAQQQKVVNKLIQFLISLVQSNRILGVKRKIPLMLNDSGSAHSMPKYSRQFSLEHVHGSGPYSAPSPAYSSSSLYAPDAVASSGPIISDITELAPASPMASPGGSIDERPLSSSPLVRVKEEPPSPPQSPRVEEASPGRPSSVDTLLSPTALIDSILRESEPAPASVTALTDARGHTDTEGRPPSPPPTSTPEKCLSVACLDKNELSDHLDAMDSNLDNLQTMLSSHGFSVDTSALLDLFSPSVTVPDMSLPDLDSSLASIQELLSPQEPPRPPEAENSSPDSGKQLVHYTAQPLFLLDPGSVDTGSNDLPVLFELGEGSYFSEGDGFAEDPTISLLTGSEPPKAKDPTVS
# Summary of the method: as §1
# SPIC = target: T2, SPIC (Homo sapiens, UniProt Q8N5J4 1-248); conditions: protein: recombinant; tags: N-terminal GST; dsDNA, one strand shown
# T2 sequence: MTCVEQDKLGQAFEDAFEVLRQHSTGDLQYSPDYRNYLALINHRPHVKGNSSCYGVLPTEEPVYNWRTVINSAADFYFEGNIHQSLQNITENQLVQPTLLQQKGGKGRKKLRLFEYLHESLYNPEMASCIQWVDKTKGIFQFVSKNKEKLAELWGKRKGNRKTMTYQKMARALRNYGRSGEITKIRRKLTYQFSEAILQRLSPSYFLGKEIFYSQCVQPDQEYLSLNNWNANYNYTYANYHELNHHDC
# Summary of the method: as §1
# ELF4 = ELF4 (Homo sapiens, UniProt Q99607 1-663); conditions: protein: recombinant; tags: N-terminal GST; dsDNA, one strand shown
# Sequence of ELF4 (Q99607 whole entry): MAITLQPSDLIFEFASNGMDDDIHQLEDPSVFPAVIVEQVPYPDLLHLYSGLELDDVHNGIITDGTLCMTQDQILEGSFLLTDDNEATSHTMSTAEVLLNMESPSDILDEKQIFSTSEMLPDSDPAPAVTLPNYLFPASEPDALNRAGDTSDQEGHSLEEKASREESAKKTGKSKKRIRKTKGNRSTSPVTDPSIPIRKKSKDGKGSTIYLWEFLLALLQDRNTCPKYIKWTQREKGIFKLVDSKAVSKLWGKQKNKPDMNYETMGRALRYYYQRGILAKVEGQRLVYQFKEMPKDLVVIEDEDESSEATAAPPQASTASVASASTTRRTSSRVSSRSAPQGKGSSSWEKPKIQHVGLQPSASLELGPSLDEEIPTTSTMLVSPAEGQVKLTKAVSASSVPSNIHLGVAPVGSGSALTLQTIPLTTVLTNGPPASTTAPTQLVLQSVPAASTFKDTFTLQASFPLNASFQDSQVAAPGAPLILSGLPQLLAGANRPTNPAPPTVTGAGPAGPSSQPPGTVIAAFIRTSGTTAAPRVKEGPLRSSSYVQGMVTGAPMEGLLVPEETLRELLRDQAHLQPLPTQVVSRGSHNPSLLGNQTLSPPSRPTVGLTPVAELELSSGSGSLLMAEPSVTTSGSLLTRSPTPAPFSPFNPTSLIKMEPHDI
# Summary of the method: as §1
# ELK4 = target: T3, ELK4 (Homo sapiens, UniProt P28324-2 1-405); conditions: protein: recombinant; tags: N-terminal GST; dsDNA, one strand shown
# T3 sequence: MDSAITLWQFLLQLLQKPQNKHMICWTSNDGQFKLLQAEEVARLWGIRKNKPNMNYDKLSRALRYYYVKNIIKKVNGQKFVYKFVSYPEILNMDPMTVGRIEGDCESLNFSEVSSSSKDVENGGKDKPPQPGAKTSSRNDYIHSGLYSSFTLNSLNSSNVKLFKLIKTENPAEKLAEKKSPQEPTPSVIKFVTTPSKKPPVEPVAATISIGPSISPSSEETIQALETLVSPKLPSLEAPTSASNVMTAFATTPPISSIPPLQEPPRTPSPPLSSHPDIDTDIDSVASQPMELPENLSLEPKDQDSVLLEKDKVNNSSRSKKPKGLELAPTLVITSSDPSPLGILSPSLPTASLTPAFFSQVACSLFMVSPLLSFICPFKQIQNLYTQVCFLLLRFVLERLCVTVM
# Summary of the method: as §1
# ETV2 = target: T4, ETV2 (Homo sapiens, UniProt O00321 1-342); conditions: protein: recombinant; tags: N-terminal GST; dsDNA, one strand shown
# T4 sequence: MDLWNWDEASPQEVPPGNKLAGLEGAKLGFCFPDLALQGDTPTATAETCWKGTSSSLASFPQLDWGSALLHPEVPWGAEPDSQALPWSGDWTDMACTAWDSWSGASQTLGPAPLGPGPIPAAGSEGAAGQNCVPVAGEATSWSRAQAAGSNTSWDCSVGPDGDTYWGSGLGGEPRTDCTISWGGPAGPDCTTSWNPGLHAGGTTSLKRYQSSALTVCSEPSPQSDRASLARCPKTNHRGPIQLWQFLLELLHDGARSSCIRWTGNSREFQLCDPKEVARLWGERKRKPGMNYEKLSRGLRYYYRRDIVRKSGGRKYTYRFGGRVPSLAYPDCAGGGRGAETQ
# Summary of the method: as §1
# ELF3 = target: T5, ELF3 (Homo sapiens, UniProt P78545 1-371); conditions: protein: recombinant; tags: N-terminal GST; dsDNA, one strand shown
# T5 sequence: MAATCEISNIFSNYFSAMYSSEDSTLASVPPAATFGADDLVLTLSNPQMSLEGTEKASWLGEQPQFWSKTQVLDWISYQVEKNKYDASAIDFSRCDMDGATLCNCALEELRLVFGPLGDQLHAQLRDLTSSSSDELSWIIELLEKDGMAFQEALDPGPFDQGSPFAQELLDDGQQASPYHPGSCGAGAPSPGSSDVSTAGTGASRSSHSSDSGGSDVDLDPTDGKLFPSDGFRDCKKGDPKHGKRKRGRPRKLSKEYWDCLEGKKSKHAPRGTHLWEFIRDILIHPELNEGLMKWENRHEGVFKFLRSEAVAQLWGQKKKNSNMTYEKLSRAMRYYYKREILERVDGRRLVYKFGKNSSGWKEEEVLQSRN
# Summary of the method: as §1
# CRX = CRX (Homo sapiens, UniProt O43186 1-299); conditions: protein: recombinant; tags: N-terminal GST; dsDNA, one strand shown
# Sequence of CRX (O43186 whole entry): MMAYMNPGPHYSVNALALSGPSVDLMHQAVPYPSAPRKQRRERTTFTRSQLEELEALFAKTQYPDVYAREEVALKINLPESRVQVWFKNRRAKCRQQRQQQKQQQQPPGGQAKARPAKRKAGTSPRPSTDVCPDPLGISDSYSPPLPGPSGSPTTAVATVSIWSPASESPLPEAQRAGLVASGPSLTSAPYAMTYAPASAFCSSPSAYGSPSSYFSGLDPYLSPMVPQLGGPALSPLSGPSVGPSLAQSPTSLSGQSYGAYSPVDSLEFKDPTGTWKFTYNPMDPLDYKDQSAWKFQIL
# Summary of the method: as §1
# ETV1 = ETV1 (Homo sapiens, UniProt P50549 1-477); conditions: protein: recombinant; tags: N-terminal GST; dsDNA, one strand shown
# Sequence of ETV1 (P50549 whole entry): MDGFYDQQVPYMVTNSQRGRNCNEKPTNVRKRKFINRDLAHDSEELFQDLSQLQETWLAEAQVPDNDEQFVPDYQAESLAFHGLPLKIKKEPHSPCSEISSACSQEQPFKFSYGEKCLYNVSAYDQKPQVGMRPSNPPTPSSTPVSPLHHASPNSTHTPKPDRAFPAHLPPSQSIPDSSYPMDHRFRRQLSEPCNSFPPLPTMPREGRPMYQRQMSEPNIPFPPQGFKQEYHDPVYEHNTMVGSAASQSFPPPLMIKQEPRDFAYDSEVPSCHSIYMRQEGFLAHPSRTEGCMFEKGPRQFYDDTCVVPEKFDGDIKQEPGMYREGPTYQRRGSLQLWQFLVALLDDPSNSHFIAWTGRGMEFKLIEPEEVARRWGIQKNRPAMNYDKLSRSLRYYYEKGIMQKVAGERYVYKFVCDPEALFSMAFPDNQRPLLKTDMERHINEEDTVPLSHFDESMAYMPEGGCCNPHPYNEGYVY
# Summary of the method: as §1
sequence,measurement,setting,value
TGCCTT,binding signal,FEV,"1.3 fold enrichment (6-mer frequency, TF over GST control)"
same,binding signal,ETV5,"1.36 fold enrichment (6-mer frequency, TF over GST control)"
same,binding signal,HSF1,"1.27 fold enrichment (6-mer frequency, TF over GST control)"
same,binding signal,SPIC,"1.55 fold enrichment (6-mer frequency, TF over GST control)"
same,binding signal,ELF4,"1.27 fold enrichment (6-mer frequency, TF over GST control)"
same,binding signal,ELK4,"1.43 fold enrichment (6-mer frequency, TF over GST control)"
same,binding signal,ETV2,"1.2 fold enrichment (6-mer frequency, TF over GST control)"
same,binding signal,ELF3,"1.45 fold enrichment (6-mer frequency, TF over GST control)"
same,binding signal,CRX,"1.33 fold enrichment (6-mer frequency, TF over GST control)"
same,binding signal,ETV1,"1.34 fold enrichment (6-mer frequency, TF over GST control)"
